Values joined by “and” are separate entries in the source; they are usually repeats but may differ in a detail not shown here. Equal entries are not always repeated. Screen size: about 5,500 compounds; about 2,000 (36%) were called active. Inconclusive results (about 18%) are left out. Some of the results follow. Unmarked numbers belong to inactive results. No stated cut-off is given here; in the data, active means normalized growth mostly below about 0.91 (no sharp cut-off); inconclusive means no clear call, values can overlap the other calls; inactive means mostly above about 0.92.
Experiment: chemical genetic growth profiling, strain panel (AID 1159580);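 further: tested at 20 µM; growth read once vehicle control cultures reached saturation at 30 °C; 1 = growth at the plate median or of vehicle wells; lower values mean less growth of the strain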
Details: growth OD
[1] = S. cerevisiae deletion strains, locus YDR150W, strain NUM1, active compounds read low
[2] = S. cerevisiae deletion strains, locus YMR307W, strain GAS1, active compounds read low
[3] = S. cerevisiae deletion strains, locus YNL128W, strain TEP1, active compounds read low
[4] = S. cerevisiae deletion strains, locus YNL322C, strain KRE1, active compounds read low
[5] = S. cerevisiae deletion strains, locus YPL241C, strain CIN2, active compounds read low

SMILES: COc1cc2c(cc1-c1cc3cc4ccoc4cc3oc1=O)OCO2
- normalized growth (S. cerevisiae deletion strains, locus YBR021W, strain FUR4, active compounds read low): 1.31 [resistant] (active)
- normalized growth (S. cerevisiae deletion strains, locus YBR229C, strain ROT2, active compounds read low): 0.995
- normalized growth (S. cerevisiae deletion strains, locus YCL029C, strain bik1, active compounds read low): 0.965
- normalized growth (S. cerevisiae deletion strains, locus YDL035C, strain GPR1, active compounds read low): 1.01
- normalized growth (S. cerevisiae deletion strains, locus YDL074C, strain BRE1, active compounds read low): 1
- normalized growth (S. cerevisiae deletion strains, locus YDL101C, strain DUN1, active compounds read low): 0.98
- normalized growth (S. cerevisiae deletion strains, locus YDL185W, strain tfp1, active compounds read low): 0.97
- normalized growth (S. cerevisiae deletion strains, locus YDL192W, strain arf1, active compounds read low): 1.01
- normalized growth (S. cerevisiae deletion strains, locus YDR101C, strain arx1, active compounds read low): 0.981
- normalized growth [1]: 0.991
- normalized growth (S. cerevisiae deletion strains, locus YDR162C, strain NBP2, active compounds read low): 0.977
- normalized growth (S. cerevisiae deletion strains, locus YDR318W, strain mcm21, active compounds read low): 0.973
- normalized growth (S. cerevisiae deletion strains, locus YDR388W, active compounds read low): 0.965
- normalized growth (S. cerevisiae deletion strains, locus YDR502C, strain sam2, active compounds read low): 0.95
- normalized growth (S. cerevisiae deletion strains, locus YEL061C, strain CIN8, active compounds read low): 1.01
- normalized growth (S. cerevisiae deletion strains, locus YER110C, active compounds read low): 0.97
- normalized growth (S. cerevisiae deletion strains, locus YER155C, strain BEM2, active compounds read low): 1.11 [resistant] (active)
- normalized growth (S. cerevisiae deletion strains, locus YER167W, strain BCK2, active compounds read low): 1.02
- normalized growth (S. cerevisiae deletion strains, locus YGL078C, strain dbp3, active compounds read low): 0.997
- normalized growth (S. cerevisiae deletion strains, locus YGL086W, strain mad1, active compounds read low): 1.01
- normalized growth (S. cerevisiae deletion strains, locus YGL248W, strain PDE1, active compounds read low): 0.977
- normalized growth (S. cerevisiae deletion strains, locus YGR078C, strain PAC10, active compounds read low): 0.993
- normalized growth (S. cerevisiae deletion strains, locus YGR135W, strain pre9, active compounds read low): 0.993
- normalized growth (S. cerevisiae deletion strains, locus YGR252W, strain gcn5, active compounds read low): 1.16
- normalized growth (S. cerevisiae deletion strains, locus YHR030C, strain SLT2, active compounds read low): 0.984 and 1
- normalized growth (S. cerevisiae deletion strains, locus YHR079C, strain IRE1 (second series), active compounds read low): 0.979
- normalized growth (S. cerevisiae deletion strains, locus YHR079C, strain IRE1, active compounds read low): 1.01
- normalized growth (S. cerevisiae deletion strains, locus YHR094C, strain hxt1, active compounds read low): 1.16 [resistant] (active)
- normalized growth (S. cerevisiae deletion strains, locus YHR129C, strain ARP1, active compounds read low): 1.01
- normalized growth (S. cerevisiae deletion strains, locus YHR200W, strain rpn10, active compounds read low): 0.972
- normalized growth (S. cerevisiae deletion strains, locus YIL066C, strain RNR3, active compounds read low): 0.973
- normalized growth (S. cerevisiae deletion strains, locus YIL073C, strain SPO22, active compounds read low): 0.902
- normalized growth (S. cerevisiae deletion strains, locus YIL125W, strain kgd1, active compounds read low): 0.984
- normalized growth (S. cerevisiae deletion strains, locus YIR030C, strain dcg1, active compounds read low): 0.989
- normalized growth (S. cerevisiae deletion strains, locus YJL095W, strain BCK1, active compounds read low): 0.979 and 1
- normalized growth (S. cerevisiae deletion strains, locus YJL134W, strain LCB3, active compounds read low): 0.973
- normalized growth (S. cerevisiae deletion strains, locus YJL168C, strain set2, active compounds read low): 1.01
- normalized growth (S. cerevisiae deletion strains, locus YJL187C, strain SWE1 (second series), active compounds read low): 0.98
- normalized growth (S. cerevisiae deletion strains, locus YJR043C, strain POL32, active compounds read low): 1.01
- normalized growth (S. cerevisiae deletion strains, locus YJR066W, strain TOR1, active compounds read low): 0.942
- normalized growth (S. cerevisiae deletion strains, locus YKL009W, strain mrt4, active compounds read low): 1.19 [resistant] (active)
- normalized growth (S. cerevisiae deletion strains, locus YKL068W, active compounds read low): 1.02
- normalized growth (S. cerevisiae deletion strains, locus YKL085W, strain MDH1 (second series), active compounds read low): 1.05
- normalized growth (S. cerevisiae deletion strains, locus YKL085W, strain MDH1, active compounds read low): 1.05
- normalized growth (S. cerevisiae deletion strains, locus YKR001C, strain vps1, active compounds read low): 1.01
- normalized growth (S. cerevisiae deletion strains, locus YLR039C, strain RIC1, active compounds read low): 0.954
- normalized growth (S. cerevisiae deletion strains, locus YLR058C, strain SHM2, active compounds read low): 0.973
- normalized growth (S. cerevisiae deletion strains, locus YLR102C, strain apc9, active compounds read low): 0.997
- normalized growth (S. cerevisiae deletion strains, locus YLR113W, strain HOG1, active compounds read low): 0.996
- normalized growth (S. cerevisiae deletion strains, locus YLR262C, strain YPT6, active compounds read low): 1.19
- normalized growth (S. cerevisiae deletion strains, locus YLR268W, strain sec22, active compounds read low): 0.95
- normalized growth (S. cerevisiae deletion strains, locus YLR330W, strain CHS5, active compounds read low): 0.983
- normalized growth (S. cerevisiae deletion strains, locus YLR342W, strain FKS1 (second series), active compounds read low): 0.993
- normalized growth (S. cerevisiae deletion strains, locus YLR371W, strain rom2, active compounds read low): 1.18 [resistant] (active)
- normalized growth (S. cerevisiae deletion strains, locus YLR418C, strain cdc73, active compounds read low): 0.915
- normalized growth (S. cerevisiae deletion strains, locus YML016C, strain PPZ1, active compounds read low): 0.982
- normalized growth (S. cerevisiae deletion strains, locus YML032C, strain rad52, active compounds read low): 0.983
- normalized growth (S. cerevisiae deletion strains, locus YML124C, strain tub3, active compounds read low): 0.975
- normalized growth (S. cerevisiae deletion strains, locus YMR078C, strain ctf18, active compounds read low): 0.984
- normalized growth (S. cerevisiae deletion strains, locus YMR223W, strain ubp8, active compounds read low): 0.999
- normalized growth [2]: 1.57 [resistant] (active)
- normalized growth (S. cerevisiae deletion strains, locus YNL067W, strain RPL9B, active compounds read low): 0.968
- normalized growth [3]: 1.01
- normalized growth (S. cerevisiae deletion strains, locus YNL183C, strain NPR1, active compounds read low): 0.925
- normalized growth (S. cerevisiae deletion strains, locus YNL233W, strain BNI4, active compounds read low): 1
- normalized growth (S. cerevisiae deletion strains, locus YNL250W, strain rad50, active compounds read low): 0.975
- normalized growth (S. cerevisiae deletion strains, locus YNL271C, strain bni1, active compounds read low): 0.991
- normalized growth (S. cerevisiae deletion strains, locus YNL298W, strain CLA4, active compounds read low): 1
- normalized growth (S. cerevisiae deletion strains, locus YNL307C, strain MCK1, active compounds read low): 0.944
- normalized growth [4]: 1.16 [resistant] (active)
- normalized growth (S. cerevisiae deletion strains, locus YNR052C, strain pop2, active compounds read low): 1.03
- normalized growth (S. cerevisiae deletion strains, locus YOL012C, strain htz1): 1.22
- normalized growth (S. cerevisiae deletion strains, locus YOL147C, strain pex11, active compounds read low): 0.992
- normalized growth (S. cerevisiae deletion strains, locus YOR061W, strain CKA2, active compounds read low): 0.971
- normalized growth (S. cerevisiae deletion strains, locus YOR069W, strain VPS5, active compounds read low): 0.977
- normalized growth (S. cerevisiae deletion strains, locus YOR136W, strain idh2, active compounds read low): 0.987
- normalized growth (S. cerevisiae deletion strains, locus YOR144C, strain elg1, active compounds read low): 0.981
- normalized growth (S. cerevisiae deletion strains, locus YOR184W, strain ser1, active compounds read low): 0.907
- normalized growth (S. cerevisiae deletion strains, locus YOR231W, strain MKK1, active compounds read low): 1.07
- normalized growth (S. cerevisiae deletion strains, locus YOR316C, strain cot1, active compounds read low): 1.17 [resistant] (active)
- normalized growth [5]: 0.984
- normalized growth (S. cerevisiae deletion strains, locus YPL256C, strain CLN2, active compounds read low): 1.01
- normalized growth (S. cerevisiae deletion strains, locus YPR119W, strain clb2, active compounds read low): 0.966
- normalized growth (S. cerevisiae deletion strains, locus YPR141C, strain kar3, active compounds read low): 1.02
- normalized growth (S. cerevisiae deletion strains, locus YPR163C, strain tif3, active compounds read low): 0.969
- normalized growth (S. cerevisiae deletion strains, locus YPR167C, strain met16, active compounds read low): 0.995
- normalized growth (S. cerevisiae deletion strains, strain wtn01, active compounds read low): 0.972
- normalized growth (S. cerevisiae strains, strain wild type, active compounds read low): 1.01

SMILES: CCCCN1CCC(COC(=O)c2cc(Cl)c(N)c3c2OCCO3)CC1
- normalized growth (S. cerevisiae deletion strains, locus YAL013W, strain DEP1, active compounds read low): 0.976
- normalized growth (S. cerevisiae deletion strains, locus YAL040C, strain CLN3, active compounds read low): 0.973
- normalized growth (S. cerevisiae deletion strains, locus YCL061C, strain MRC1 (second series), active compounds read low): 0.987
- normalized growth [1]: 0.997
- normalized growth (S. cerevisiae deletion strains, locus YDR363W, strain ESC2, active compounds read low): 0.968
- normalized growth (S. cerevisiae deletion strains, locus YER002W, strain NOP16, active compounds read low): 0.987
- normalized growth (S. cerevisiae deletion strains, locus YGR229C, strain SMI1, active compounds read low): 0.966
- normalized growth [2]: 0.989
- normalized growth [3]: 0.991
- normalized growth (S. cerevisiae deletion strains, locus YNL153C, strain GIM3, active compounds read low): 0.996
- normalized growth (S. cerevisiae deletion strains, locus YNL175C, strain NOP13, active compounds read low): 1
- normalized growth (S. cerevisiae deletion strains, locus YNL197C, strain WHI3, active compounds read low): 0.991
- normalized growth (S. cerevisiae deletion strains, locus YNL224C, strain SQS1, active compounds read low): 1.01
- normalized growth [4]: 0.982
- normalized growth (S. cerevisiae deletion strains, locus YOR083W, strain WHI5 (second series), active compounds read low): 0.989
- normalized growth [5]: 0.993

— PubChem BioAssay AID1159580 (chemical genetic matrix, 2015)
